# Target: Torsin-1A (Homo sapiens) (UniProt O14656)
# Assay: small-molecule binders of mutant TOR1A in lysate, primary screen, cell lysate, small-molecule microarray, COS7 lysate, 635/667 nm fluorescence (AID 1150);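 also: score pools 667 nm emission and signal to noise measuring lysate protein binding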
# Conditions: COS7 hTOR1A mutant lysate, 635 nm fluorescence, higher = more signal
# Torsin-1A (Homo sapiens), sequence (O14656 whole entry, looked up): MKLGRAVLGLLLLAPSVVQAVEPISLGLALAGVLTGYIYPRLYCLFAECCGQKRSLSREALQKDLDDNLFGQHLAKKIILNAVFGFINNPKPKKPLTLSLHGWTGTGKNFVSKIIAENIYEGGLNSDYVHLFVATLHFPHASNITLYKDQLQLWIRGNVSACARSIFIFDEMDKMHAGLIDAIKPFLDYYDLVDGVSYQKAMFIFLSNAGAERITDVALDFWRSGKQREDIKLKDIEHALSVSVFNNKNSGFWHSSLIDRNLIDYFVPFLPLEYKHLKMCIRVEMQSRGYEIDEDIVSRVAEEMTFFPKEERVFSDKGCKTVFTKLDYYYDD
row,SMILES,composite z-score
1,CC(C)C[C@@H]1NC(=O)[C@H]2C[C@@H](C(=O)NCCCCCCNC(=O)CS)[C@@H](c3cccc(OCCO)c3)N2C1=O,1.67
2,CC(C)NC(=O)[C@@]1(Cc2ccccc2I)c2ccccc2C(=O)N(Cc2ccccc2)[C@H]1c1ccc(CO)cc1,-0.181
3,O=C1O[C@H](c2ccccc2)[C@H](c2ccccc2)N2[C@H]1[C@@H](C(=O)N1CCN(c3ncccn3)CC1)[C@]1(C(=O)Nc3ccccc31)[C@H]2c1ccc(OCCO)cc1,0.36
4,COc1ccc(CCNC(=O)[C@@]2(Sc3ccc(C)cc3)CC(=O)N(Cc3ccccc3Cl)[C@@H]2c2ccc(CO)cc2I)cc1,-0.491
5,CN(C)C(=O)[C@]1(CCC(=O)OC(C)(C)C)N=C(c2ccc(OCCCO)cc2)O[C@@H]1c1ccccc1N=[N+]=[N-],2.11
6,CC(=O)NCCCC[C@@H]1NC(=O)[C@@H]2C[C@H](C(=O)NCCCCN(C)C)[C@H](c3ccc(O)cc3)N2C1=O,-0.88
7,COc1c(C)cc(-c2cc3c(c(-c4ccc(Oc5ccccc5)cc4)n2)[Si](C(C)C)(C(C)C)OC3)cc1C,0.164
8,CC(C)CNC(=O)[C@@]1(c2ccc([N+](=O)[O-])cc2)CC(=O)N(CC23CC4CC(CC(C4)C2)C3)[C@@H]1c1ccc(CO)cc1,0.395
9,Cc1ccc(F)cc1S(=O)(=O)N[C@@H]1CCN(Cc2ccc(-c3ccccc3)cc2)C1,0.743
10,CC(C)(C)OC(=O)CC[C@]1(C(=O)N2CCCCC2)N=C(c2ccc(OCCCO)cc2)O[C@H]1c1ccccc1N=[N+]=[N-],2.11
11,COC(=O)c1ccc(C(O)C2C=CC3C(=O)N(C)C(=O)C3N2NC(=O)OC(C)(C)C)o1 (stereo not given),1.5
12,CCCCCCCCCCC(O)C1C=CC2C(=O)N(Cc3ccccc3)C(=O)C2N1n1cnnc1 (stereo not given),0.567
13,CCOC(=O)C1=CC[C@@H](c2ccccc2)N(S(=O)(=O)c2ccc(C)cc2)[C@H]1C(=O)OCC,0.523
14,CCCNC(=O)[C@@]1(c2ccc([N+](=O)[O-])cc2)CC(=O)N(CC23CC4CC(CC(C4)C2)C3)[C@@H]1c1ccc(CO)cc1,0.319
15,COCCOC(=O)N1C(=O)[C@@]2(c3ccccc31)[C@H](C(=O)NC[C@H](O)c1ccccc1)[C@H]1C(=O)O[C@H](c3ccccc3)[C@H](c3ccccc3)N1[C@@H]2c1ccc(OCCO)cc1,0.857
16,CCCCC=C[C@@H](NC(=O)c1ccco1)c1ccccc1,0.225
17,CC(=O)NCCCC[C@@H]1NC(=O)[C@H]2C[C@@H](C(=O)NCCCCCC[N+](C)(C)C)[C@@H](c3cccc(OCCO)c3)N2C1=O,0.59
18,O=C(CS)NCCCCCCNC(=O)[C@H]1C[C@H]2C(=O)NCC(=O)N2[C@H]1c1ccc(O)cc1,-0.14

row,SMILES,composite z-score
1,COC(=O)[C@@]1(Cc2ccc(OC)cc2)[C@H]2c3cc(C(=O)N(C)C)n(Cc4c(OC)[nH]cc(C)c4=O)c3C[C@H]2CN1C(=O)c1ccccc1,1.16
2,CS(=O)(=O)CCOC(=O)C1=CC(c2ccc(CO)cc2)=CC(C2CC2)N(Cc2cc3c(cc2Br)OCO3)C=C1C(=O)OCCS(C)(=O)=O (stereo not given),1.45
3,C=CCOC(=O)[C@H]1[C@@H]2C(=O)O[C@@H](c3ccccc3)[C@@H](c3ccccc3)N2[C@@H](c2ccc(OCCOC(=O)[C@@H]3C[C@@H]4C(=O)N5CCC[C@H]5C(=O)N4[C@@H]3c3ccc(O)cc3)cc2)[C@]12C(=O)Nc1ccccc12,0.853
4,O=C1O[C@@H](c2ccccc2)[C@@H](c2ccccc2)N2[C@@H](c3ccccc3OCCO)[C@]3(C(=O)Nc4ccc(C#CC5(O)CCCCCC5)cc43)[C@@H](C(=O)Nc3nc4ccccc4s3)[C@H]12,0.659
5,COCC(=C=CC[C@@H](O)c1ccc(CO)o1)CCO,-0.114
6,CC(C)CNC(=O)[C@@H]1c2ccccc2C(=O)N(Cc2cc(C(F)(F)F)cc(C(F)(F)F)c2)[C@H]1c1ccc(CO)cc1,-0.537
7,C=CCOC(=O)[C@H]1[C@@H]2C(=O)O[C@@H](c3ccccc3)[C@@H](c3ccccc3)N2[C@@H](c2ccc(OCCOC(=O)[C@@H]3C[C@@H]4C(=O)NCC(=O)N4[C@@H]3c3ccc(O)cc3)cc2)[C@]12C(=O)Nc1ccccc12,0.767
8,COC(=O)[C@@]1(Cc2ccccc2)[C@H]2c3cc(C(=O)N4CCCC4)n(C)c3C[C@H]2CN1C(=O)c1ccccc1,0.0645
9,CC(C)Cc1ccc(CN2CC[C@@H](NS(=O)(=O)c3ccccc3)C2)cc1,-0.274
10,CC(=O)Nc1cc(Br)ccc1C(=O)O,0.0517
11,COC(=O)[C@@]1(Cc2ccccc2N=[N+]=[N-])COC(c2ccc(OCCCO)cc2)=N1,1.17
12,NC(=O)NCC#Cc1ccc2c(c1)[C@]1(C(=O)N2)[C@H](C(=O)NC[C@H](O)c2ccccc2)[C@H]2C(=O)O[C@H](c3ccccc3)[C@H](c3ccccc3)N2[C@@H]1c1ccc(O)cc1,0.816
13,CCOC(=O)C[C@H]1[C@H](OC(=O)c2ccc(-c3ccccc3)cc2)[C@@H](NC(=O)Cc2ccc(OC)cc2)c2cc(OCCCO)ccc2N1C(=O)c1ccc2ccccc2n1,-0.0342
14,COc1cccc(C(=O)O[C@H]2CC[C@]3(C)C4=C(CCC3C2(C)C)[C@]2(C)CC[C@H]([C@H](C)CCCC(C)C)[C@@]2(C)CC4)c1 (stereo not given in full),0.216
15,O=C/C=C/c1ccc2c(c1)OCO2,0.0622
16,O=C1C=CC(=O)[C@@H]2CC(COc3ccccc3)=C3[C@@H](CCc4ccccc4)OB(O)C[C@@H]3[C@H]12,-0.0222
17,O=C1O[C@@H](c2ccccc2)[C@@H](c2ccccc2)N2[C@@H](c3ccc(O)cc3)[C@]3(C(=O)Nc4ccc(C#CC5(O)CCCCCC5)cc43)[C@@H](C(=O)N3CCCCCCC3)[C@H]12,2.35

# Source: PubChem BioAssay
